From PubChem BioAssay (Tox21)
Records with an inconclusive call do not appear. Activity calls are given as the source filed them. Unless noted, the call rests on the fitted dose curve; in most records, active means well fitted curve in the direction sought with a large enough effect in the repeat runs; inconclusive means weak or mixed curves; inactive means no such curve, though single readings can be large; an effect the other way counts as inactive or inconclusive.

Experiments:
[1] = biological target: Thyrotropin receptor (Homo sapiens) (UniProt P16473); test: qHTS assay to identify small molecule agonists of the thyroid stimulating hormone receptor (TSHR) signaling pathway (AID 1224843; calls by dose curve; further: nearly all actives have a fitted effect of over 45% in size)
Chain of Thyrotropin receptor (Homo sapiens) (P16473 whole entry, looked up): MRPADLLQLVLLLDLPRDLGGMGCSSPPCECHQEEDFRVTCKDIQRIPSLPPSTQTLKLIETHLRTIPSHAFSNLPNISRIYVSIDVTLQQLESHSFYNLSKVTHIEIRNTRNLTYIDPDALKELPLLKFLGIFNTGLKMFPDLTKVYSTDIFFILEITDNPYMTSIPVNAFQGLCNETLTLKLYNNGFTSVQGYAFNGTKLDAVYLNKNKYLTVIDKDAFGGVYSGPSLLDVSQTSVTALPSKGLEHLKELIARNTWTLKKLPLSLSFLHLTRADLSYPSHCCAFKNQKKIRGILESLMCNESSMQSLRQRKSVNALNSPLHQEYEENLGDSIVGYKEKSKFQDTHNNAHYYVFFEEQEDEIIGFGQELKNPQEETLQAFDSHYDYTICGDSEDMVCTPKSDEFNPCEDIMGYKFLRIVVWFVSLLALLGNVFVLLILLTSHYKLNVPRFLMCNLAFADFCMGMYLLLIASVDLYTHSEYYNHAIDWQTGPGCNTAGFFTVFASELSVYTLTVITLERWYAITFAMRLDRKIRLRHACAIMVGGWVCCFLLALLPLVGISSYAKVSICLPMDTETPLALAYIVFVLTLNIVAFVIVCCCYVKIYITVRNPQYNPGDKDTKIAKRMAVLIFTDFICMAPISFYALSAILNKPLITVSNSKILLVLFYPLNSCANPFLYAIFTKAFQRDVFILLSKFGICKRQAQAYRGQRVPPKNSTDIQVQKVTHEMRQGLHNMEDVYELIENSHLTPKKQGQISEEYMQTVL
Method in brief: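 Using 15 concentrations per compound in triplicate, cAMP production was monitored in TSHR-HEK293 cells after 30 min compound incubation at RT; HTRF reagents followed, with fluorescence intensity recorded after 1 h.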

[2] = qHTS assay to identify small molecule agonists of the hypoxia (HIF-1) signaling pathway - cell viability counter screen (AID 1224844; calls by dose curve; further: nearly all actives have a fitted effect of over 50% in size)
Method in brief: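 CellTiter-Glo luminescence read-out, 30 min RT, taken in the same wells as the beta-lactamase HRE reporter assay; HRE-bla ME-180 cells, 0.5% dialyzed FBS, 17 hr compound treatment at 37C, 5% CO2.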

[3] = qHTS assay to identify small molecule agonists of H2AX (AID 1224845; active means well fitted activation curve with a large enough effect in the signal ratio in the repeat runs, not every such curve was filed as active; the % refers to the signal ratio)
Method in brief: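 Wild-type CHO-K1 cells plated overnight, then exposed 3 hr at 37C to compounds at 15 concentrations (0.76% DMSO). Lysed, then HTRF anti-pH2AX(S139)-cryptate/anti-H2AX-d2 detection after 24 hr at room temperature; emissions 665 and 620 nm.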

[4] = qHTS assay to identify small molecule agonists of the hypoxia (HIF-1) signaling pathway (AID 1224846; active means well fitted activation curve with a large enough effect in the signal ratio in the repeat runs, not every such curve was filed as active; the % refers to the signal ratio)
Method in brief: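 Beta-lactamase FRET read-out (CCF4-AM substrate) from ME-180 cells carrying an HRE-driven bla reporter, after 17 hrs compound exposure at 37C/5% CO2. Cells were seeded at 2,000 per well in 0.5% dialyzed FBS medium and preincubated 5 hrs.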

[5] = qHTS assay to identify small molecule agonists of H2AX - cell viability counter screen (AID 1224847; calls by dose curve; further: top concentration of the series differs between compounds; nearly all actives have a fitted effect of over 30% in size)
Method in brief: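 Counter-screen for viability: CellTiter-Glo ATP luminescence read after 3 h compound treatment (15-point titration, 0.76% DMSO final) of CHO-K1 cells at 37C, with 30 min room-temperature reagent incubation.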

[6] = qHTS assay to identify small molecule antagonists of the estrogen related receptor (ERR) signaling pathway from Tox21 library (AID 1224848); further: nearly all actives have a fitted effect of over 50% in size; further: potency means the concentration at half of the fitted maximal effect
Method in brief: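 Tox21 10K compounds in DMSO tested for ERR pathway antagonism in NTP's ERR cell line; 18 h, 37 C exposure; ONE-Glo luminescence.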

[7] = qHTS assay to identify small molecule agonists of the estrogen related receptor (ERR) signaling pathway from Tox21 library (AID 1224849; calls by dose curve; further: nearly all actives have a fitted effect of over 15% in size); conditions: ERR reporter cell line, ONE-Glo luciferase, 18 h; at 92.4 µM (top of the series) unless noted
Method in brief: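 Luminescence readout (ONE-Glo, 30 min RT) after 18 h compound exposure at 37 C of NTP-supplied ERR reporter cells; cells were plated 6 h before compound addition by pin tool.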

[8] = qHTS RealTime-Glo MT Cell Viability Assay in HepG2 cells - 24 hour (AID 1224867); further: nearly all actives have a fitted effect of over 50% in size
Method in brief: (§1)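 Compound treatment began 5 h after plating HepG2 cells (600/well) with NanoLuc luciferase and prosubstrate. Plates stayed at 37 C for 40 h; luminescence was captured at six time points, 0 h through 40 h.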

[9] = qHTS RealTime-Glo MT Cell Viability Assay in HEK293 cells - 32 hour (AID 1224868); further: nearly all actives have a fitted effect of over 50% in size; further: potency means the concentration at half of the fitted maximal effect
Method in brief: (§2)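 Quantitative high-throughput screen of the Tox21 10K library in HEK293: cells and RealTime-Glo reagents plated together, compound added at 5 h, luminescence monitored through 40 h at 37 C.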

[10] = A CellTox Green Cytotoxicity Assay to monitor cytotoxicity in HEK293 cells - 0 hour (AID 1224869); further: nearly all actives have a fitted effect of over 50% in size
Method in brief: (§3)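 Read-out: fluorescence of a cell-impermeant cyanine dye staining DNA of dead cells, proportional to cytotoxicity. HEK293, 600 cells/well with reagent, compound (23 nL DMSO) added after 5 h; reads at 0, 8, 16, 24, 32, 40 h.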

[11] = qHTS RealTime-Glo MT Cell Viability Assay in HepG2 cells - 40 hour (AID 1224870); further: nearly all actives have a fitted effect of over 50% in size
Method in brief: (§4)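 HepG2 cells mixed with RealTime-Glo MT reagents (NanoLuc plus cell-permeant prosubstrate) were seeded at 600 cells/well, incubated 5 h at 37 C/5% CO2, then pinned with compounds in DMSO; nonlytic luminescence tracked viability during 40 h treatment.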

[12] = A CellTox Green Cytotoxicity Assay to monitor cytotoxicity in HEK293 cells - 40 hour (AID 1224871); further: nearly all actives have a fitted effect of over 45% in size
Method in brief: as §3

[13] = qHTS RealTime-Glo MT Cell Viability Assay in HEK293 cells - 16 hour (AID 1224872); further: nearly all actives have a fitted effect of over 50% in size; further: potency means the concentration at half of the fitted maximal effect
Method in brief: as §2

[14] = qHTS RealTime-Glo MT Cell Viability Assay in HepG2 cells - 8 hour (AID 1224873); further: nearly all actives have a fitted effect of over 55% in size
Method in brief: as §4

[15] = qHTS RealTime-Glo MT Cell Viability Assay in HEK293 cells - 40 hour (AID 1224874); conditions: RealTime-Glo luminescence; max response: active compounds read low; further: nearly all actives have a fitted effect of over 50% in size; further: potency means the concentration at half of the fitted maximal effect
Method in brief: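 Luminescence readout at each listed time point; HEK293, 600 cells/well, RealTime-Glo MT reagent added with cells; compounds pinned (23 nL in DMSO) after 5 h at 37 C; continuous culture at 37 C.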

[16] = A CellTox Green Cytotoxicity Assay to monitor cytotoxicity in HEK293 cells - 24 hour (AID 1224875); further: nearly all actives have a fitted effect of over 45% in size
Method in brief: as §3

[17] = A CellTox Green Cytotoxicity Assay to monitor cytotoxicity in HepG2 cells - 16 hour (AID 1224876); further: nearly all actives have a fitted effect of over 45% in size
Method in brief: (§5)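 HepG2, 600 cells/well premixed w/ CellTox Green; 5 h settle, 37 C/5% CO2; pintool cpd add (DMSO); 37 C, 40 h; fluorescence read at 0, 8, 16, 24, 32, 40 h.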

[18] = qHTS RealTime-Glo MT Cell Viability Assay in HepG2 cells - 32 hour (AID 1224877); further: nearly all actives have a fitted effect of over 55% in size
Method in brief: as §1

[19] = A CellTox Green Cytotoxicity Assay to monitor cytotoxicity in HepG2 cells - 24 hour (AID 1224878); further: nearly all actives have a fitted effect of over 45% in size
Method in brief: as §5

[20] = A CellTox Green Cytotoxicity Assay to monitor cytotoxicity in HepG2 cells - 40 hour (AID 1224879); further: nearly all actives have a fitted effect of over 40% in size
Method in brief: as §5
On the % scale 0 is the no-effect control and ±100 the full control effect.

CC(C)CC(O)CC(C)C
inactive: Potency [1] | Potency [2] | Potency [3] | outcome [4] | Potency [5] | Potency [6] | activity change, positive = activation [7] 2.06% | Potency [8] | Potency [9] | Potency [10] | Potency [11] | Potency [12] | Potency [13] | Potency [14] | max response [15] 2.3% | Potency [16] | Potency [17] | Potency [18] | Potency [19] | Potency [20]

O=C(O)CN1C(=O)c2cccc3cccc(c23)C1=O
inactive: Potency [1] | Potency [2] | Potency [3] | outcome [4] | Potency [5] | Potency [6] | activity change, positive = activation [7] 3.18% [at 42.5 µM] | Potency [8] | Potency [9] | Potency [11] | Potency [13] | Potency [14] | max response [15] 9% | Potency [16] | Potency [17] | Potency [18] | Potency [20]

Nc1ccc(S(=O)(=O)NCc2ccccc2)cc1
inactive: Potency [1] | Potency [2] | Potency [3] | outcome [4] | Potency [5] | Potency [8] | Potency [9] | Potency [10] | Potency [11] | Potency [12] | Potency [13] | Potency [14] | max response [15] -2.82% | Potency [16] | Potency [17] | Potency [18] | Potency [19] | Potency [20]

C=CC(=O)NC(C)C
inactive: Potency [1] | Potency [2] | Potency [3] | outcome [4] | Potency [5] | Potency [6] | activity change, positive = activation [7] 4.77% | Potency [8] | Potency [9] | Potency [10] | Potency [11] | Potency [12] | Potency [13] | Potency [14] | max response [15] 9.7% | Potency [17] | Potency [18] | Potency [19]

COc1ccc(C)cc1
inactive: Potency [1] | Potency [2] | Potency [3] | outcome [4] | Potency [5] | Potency [8] | Potency [9] | Potency [10] | Potency [11] | Potency [12] | Potency [13] | Potency [14] | max response [15] 9.25% | Potency [16] | Potency [17] | Potency [18] | Potency [19] | Potency [20]

OCC(CO)n1cnc(-c2ccc(F)cc2)c1-c1ccnc(Oc2ccccc2)n1
active: Potency [6] 27.3 µM
inactive: Potency [1] | Potency [2] | Potency [3] | outcome [4] | Potency [5] | activity change, positive = activation [7] -29% | Potency [8] | Potency [9] | Potency [10] | Potency [11] | Potency [12] | Potency [13] | Potency [14] | Potency [16] | Potency [17] | Potency [18] | Potency [19] | Potency [20]

CCO[Si](C)(CCCOCC1CO1)OCC (stereo not given)
inactive: Potency [1] | Potency [2] | Potency [3] | outcome [4] | Potency [5] | Potency [6] | activity change, positive = activation [7] 0.152% | Potency [8] | Potency [9] | Potency [10] | Potency [11] | Potency [12] | Potency [13] | Potency [14] | max response [15] 13.3% | Potency [16] | Potency [17] | Potency [18] | Potency [19] | Potency [20]

CN1C(CSCC(F)(F)F)Nc2cc(Cl)c(S(N)(=O)=O)cc2S1(=O)=O (stereo not given)
active: Potency [9] 19 µM | Potency [13] 19 µM | Potency [15] 21.3 µM
inactive: Potency [1] | Potency [2] | Potency [3] | outcome [4] | Potency [5] | activity change, positive = activation [7] -16.7% [at 42.5 µM] | Potency [8] | Potency [11] | Potency [12] | Potency [14] | Potency [16] | Potency [17] | Potency [18] | Potency [19] | Potency [20]

C=Cc1ccc(OC(C)=O)cc1
inactive: Potency [1] | Potency [2] | Potency [3] | outcome [4] | Potency [5] | Potency [6] | activity change, positive = activation [7] 12.7% | Potency [8] | Potency [9] | Potency [10] | Potency [11] | Potency [13] | Potency [14] | max response [15] 18.3% | Potency [16] | Potency [17] | Potency [18] | Potency [20]

CCC(CO)(CO)[N+](=O)[O-]
inactive: Potency [1] | Potency [2] | Potency [3] | outcome [4] | Potency [5] | Potency [6] | activity change, positive = activation [7] 1.64% | Potency [8] | Potency [9] | Potency [10] | Potency [11] | Potency [12] | Potency [13] | Potency [14] | max response [15] 1.66% | Potency [16] | Potency [18]

C[C@@H]1C[C@H]2[C@@H]3CCC4=CC(=O)C=C[C@]4(C)[C@@]3(F)[C@@H](O)C[C@]2(C)[C@@]1(O)C(=O)COP(=O)(O)O
inactive: Potency [1] | Potency [2] | Potency [3] | outcome [4] | Potency [5] | Potency [8] | Potency [9] | Potency [10] | Potency [11] | Potency [12] | Potency [13] | Potency [14] | max response [15] -21.2% | Potency [16] | Potency [17] | Potency [18] | Potency [19] | Potency [20]

ClC1=C(Cl)C1(Cl)Cl
inactive: Potency [1] | Potency [2] | Potency [3] | outcome [4] | Potency [5] | Potency [6] | activity change, positive = activation [7] 7.16% | Potency [8] | Potency [9] | Potency [10] | Potency [11] | Potency [12] | Potency [13] | Potency [14] | max response [15] -7.96% | Potency [17] | Potency [18] | Potency [19] | Potency [20]

Cc1ccc2c(c1[N+](=O)[O-])C(=O)c1ccccc1C2=O
active: Potency [9] 0.958 µM | Potency [15] 0.958 µM
inactive: Potency [1] | Potency [2] | Potency [3] | outcome [4] | Potency [5] | Potency [6] | Potency [8] | Potency [10] | Potency [14] | Potency [17] | Potency [18] | Potency [19] | Potency [20]
